Several values for one entry are separate records, joined by “and”; a condition that tells them apart may be missing. Equal values may be shown once. In all, about 270,000 compounds went through this assay and about 410 (0.15%) were called active. Rule as the data show it: active = activation above about 40%; inactive = the rest, inconclusive results apart. For the sample, actives were picked, then their nearest neighbours and some compounds at random. A structure can be active in one record and inactive in another.
Test system: Aedes aegypti neuropeptide Y-like receptor 7 (NPYLR7)
Assay: agonists of mosquito NPYLR7 receptor, primary screen, cell-based, Aedes aegypti, calcium fluorescence, mosquito biting behavior (AID 1259423);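 also: 0% = vehicle and 100% = reference agonist at the receptor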
Settings: HEK293T NPYLR7/Galpha15, GCaMP6s calcium fluorescence, at 10 µM, stronger effect = higher value
[1] = measured here: Max-Min RFU normalised activation

Compound | activation | activation [1]
N#CC(=C(O)CSc1ccc2c(c1)OCCO2)c1nc2ccccc2[nH]1 | 5.29% (inactive) | 3.43%
CCOc1cc(/C=C(\C#N)c2nc3ncc(Br)cc3[nH]2)ccc1O | 90.2% (active) | 69.1%
O=C(Nc1ccc(C(F)(F)F)cc1)C1CCCN(c2ccc(-c3ccco3)nn2)C1 (configuration not stated) | -4.36% (inactive) | -8.71%
O=c1[nH]c(=O)n(Cc2cccc(OC(F)F)c2)cc1Cl | 0.422% (inactive) and -19.6% (inactive) | -0.254% and -21%
O=C(Nc1nc2c(s1)CCC2)c1cnn(Cc2ccccc2)c1 | -0.747% (inactive) | -2.1%
O=C(NCC1CCCO1)c1cccc(Nc2c(Oc3cccc(Cl)c3)cnn(-c3ccccc3)c2=O)c1 (configuration not stated) | 0.00562% (inactive) | 12.8%
COCCN(CC(=O)N1CCc2sccc2C1c1ccccc1)C(=O)COCc1ccccc1 (configuration not stated) | 1.27% (inactive) | 4.39%
COC(=O)Cn1cc(C=C(C#N)C(=O)NCCc2c[nH]c3ccccc23)c2ccccc21 | 1.04% (inactive) | 1.01%
Cc1c(C(=O)N2CCCCC2CCc2ccc(O)cc2)oc2c(F)cccc12 (configuration not stated) | -1.59% (inactive) | -5.83%
CCC(N)(C(=O)OC)c1ccccc1 (configuration not stated) | 8.89% (inactive) | 3.04%
Cc1cccc(C(=O)O/N=C\c2ccc(Br)cc2)c1 | 0.973% (inactive) | 3.02%
Cc1c(-c2ccccc2)c(=O)oc2c3c(ccc12)OCN(Cc1cccnc1)C3 | -8.96% (inactive) | -15.9%
O=C(O)CCC(=O)Nc1nc2c(s1)CCCC2 | 1.28% (inactive) | -0.361%
CC(=O)N1CCN(C(=O)COc2c(C)cc(Br)cc2Cl)CC1 | 2.73% (inactive) | 1.6%
Cc1cc(S(=O)(=O)C(CNC(=O)CC(C)(C)C)c2cccs2)ccc1F (configuration not stated) | 5.15% (inactive) | 2.88%
Oc1ccc(-c2onc3ccc(Cl)cc23)cc1 | 112% (active) | 227%
Brc1ccc(Oc2nc(N3CCCC3)nc(N3CCCC3)n2)cc1 | -2.87% (inactive) | -5.23%
COc1ccc(Cl)c2sc(N(CCN(C)C)C(=O)c3cc(C)n(C)n3)nc12 | 1.87% (inactive) | 0.849%
CCCCNc1ncnc2sc3c(c12)CCC(C)C3 (configuration not stated) | 1.78% (inactive) | 2.41%
COc1ccccc1-c1cc(C(=O)N2CCCC2)n2nc(C(C)(C)C)cc2n1 | 3.24% (inactive) | 10.6%
COc1cccc(CSc2nnc(CNC(=O)Nc3cc(OC)cc(OC)c3)n2-c2ccc([N+](=O)[O-])cc2)c1 | 22.3% (inactive) | 16.8%

Compound | activation | activation [1]
O=c1[nH]c(Cn2nnc3ccccc3c2=O)nc2ccccc12 | -3.31% (inactive) | -3.64%
O=S(=O)(Nc1ccccc1OC(F)F)c1ccccc1F | -1.67% (inactive) | -2.18%
Fc1ccc(N2CCC(N3CCCC(Nc4ccccc4)C3)CC2)cc1 (configuration not stated) | -4.09% (inactive) and -0.074% (inactive) | -9.41% and 0.61%
CCN(CC)C(=O)C1(C)CCN1C(=O)Cc1ccc(-c2ccccc2)cc1 (configuration not stated) | 4.71% (inactive) | 3.32%
CCOC(=O)C(C)Sc1ccc(NC(=O)C(C)C)nn1 (configuration not stated) | 0.376% (inactive) | -0.597%
CC1=C(C(=O)Nc2ccccc2)C(c2ccc3c(c2)OCO3)NC(=S)N1 (configuration not stated) | 4.23% (inactive) | 8.09%
Cn1nc(C(=O)N2CCCC(COc3ccccc3F)C2)ccc1=O (configuration not stated) | 11.1% (inactive) | 4.67%
COc1cc(C=C2SC(=S)NC2=O)cc(Br)c1O | 668% (active) | 942%
CC1Cc2c(NC(=O)CSCc3ccccc3)nn(C)c2NC1=O (configuration not stated) | 3.06% (inactive) | -2.58%
c1ccc(Nc2nc(-c3ccco3)nc3ccccc23)cc1 | -1.91% (inactive) | 4.58%
O=C(NC1COC2(CCCCC2)C1)c1ccco1 (configuration not stated) | -4.17% (inactive) | -7.46%
O=C(O)c1[nH]ncc1CN1CCc2onc(-c3ccc(C(F)(F)F)cc3)c2C1 | 78.5% (active) | 41.2%
COc1cc(C(=O)N2CCOC(c3ccccc3)C2)cc(OC)c1C (configuration not stated) | 77.6% (active) | 58.9%
COc1cc(/C=C2/C(=O)N(c3ccc(Cl)c(Cl)c3)N=C2C)cc(Br)c1O | -1.16% (inactive) | 5.59%
COc1cccc(OC)c1-c1cnnc(NCCN2CCCc3ccccc32)n1 | 19.3% (inactive) | 11.8%
CCOC(C)c1noc(CNC2(c3noc(CC)n3)CCCC2)n1 (configuration not stated) | 3.73% (inactive) | 1.21%
Cc1c(NC(=O)C(C)(C)c2ccccc2)cccc1C(=O)N1CCOCC1 | 2.93% (inactive) | 1.78%
CC(=O)Oc1ccc(Cn2c(C)c(C(=O)NCc3ccc(C(C)C)cc3)sc2=O)cc1 | -6.93% (inactive) | -8.16%
Cc1cc(C)cc(C(O)C(F)(F)F)c1 (configuration not stated) | 4.04% (inactive) and 3.71% (inactive) | 3.27% and 11.4%
O=C1Nc2ccccc2C1=NN=C(C(=O)c1ccccc1)c1ccccc1 | 11.7% (inactive) | 10.9%
CN(Cc1ccccc1)C1(C(=O)NCC2COCCO2)Cc2ccccc2C1 (configuration not stated) | 2.27% (inactive) | -0.863%

Compound | activation | activation [1]
O=c1oc2c(CN3CC4CC(C3)c3cccc(=O)n3C4)c(O)ccc2cc1-c1nc2ccccc2s1 (configuration not stated) | 303% (active) | 372%
O=C(Nc1cccc(Cl)c1)c1cn(CC2CCCO2)cc2c(=O)n(-c3ccccc3)nc1-2 (configuration not stated) | 6.66% (inactive) | 6.45%
COCCCN1COc2ccc3c(c2C1)O/C(=C\c1cccc(OC)c1OC)C3=O | 26.3% (inactive) | 20.7%
CN1CC2(CCCN(C(=O)c3cccc(Cn4cccn4)c3)CC2)OC1=O (configuration not stated) | 33.4% (inactive) | 15.5%
C/C(=N/Nc1nc2c(s1)CCCC2)c1ccc(Cl)cc1 | 0.513% (inactive) | 5.88%
CC(=O)c1ccc(C(=O)Nc2sc3c(c2-c2nc4ccccc4s2)CCN(C)C3)cc1 | 12.4% (inactive) | 11.3%
N#Cc1cc2cc(Cl)cc(Cl)c2oc1=O | 189% (active) | 162%
O=C(Nc1cc(F)c(N2CCCC2)c(F)c1)C1Cc2ccccc2O1 (configuration not stated) | 2.58% (inactive) | 0.532%
CCOC(=O)OC(C)OC(=O)C1N2C(=O)C(NC(=O)[C@H](N)c3ccccc3)C2SC1(C)C (some centres not stated) | -11.5% (inactive) | -16.7%
CC(C(=O)O)N1C(=O)/C(=C/c2ccc(N(C)C)cc2)SC1=S (configuration not stated) | 64.5% (active) | 54.2%
CCOC(=O)c1ccc2c(c1)nc(SCc1cccc(C(=O)OC)c1)n2Cc1cccc(F)c1 | -6.01% (inactive) | -4.5%
Cc1csc(=Nc2ccccc2)n1C1CCCC1 | 1.06% (inactive) | 7.29%
O=C(c1ccc(-n2cnnn2)cc1)N1CCCC(N2CCCC2)C1 (configuration not stated) | 6.38% (inactive) | 2.39%
CC(C)CC(NC1CCN(C(=O)c2ccccc2)CC1)c1ncnn1C (configuration not stated) | 8.96% (inactive) | 6.07%
C(=C\c1nn2c(CN3CCCCC3)nnc2s1)/c1ccccc1 | 1.3% (inactive) | 0.534%
COc1ccc(N2C(=O)/C(=C\c3ccc(N(C)C)cc3)SC2=S)cc1 | -3.18% (inactive) | -7.36%
Fc1ccc(-c2cnc(NCCc3ccccn3)cn2)cc1Cl | -2.76% (inactive) | -5.38%
CC(C)c1ccc(C(=O)NCc2ccccc2CS(=O)(=O)N2CCOCC2)cc1 | -3.68% (inactive) | -3.21%
CCN(CC)c1onc(-c2ccc(F)cc2)c1CN(CCOC)C(=O)Cc1ccccc1 | 15% (inactive) | 16.6%
COc1ccc(-n2nnc3c(N4CCN(C(=O)c5ccc(Br)o5)CC4)ncnc32)cc1 | -8.62% (inactive) | -14.8%
O=c1oc2c(Cl)cc(Cl)cc2cc1-c1nnc(Nc2ccccc2F)s1 | 3.96% (inactive) | 1.58%

Compound | activation | activation [1]
COc1ccc(NC(=O)C(C)SCc2cccc(C(F)(F)F)c2)cc1 (configuration not stated) | -0.635% (inactive) | -2.01%
CCC(C)(NC(=O)C1Cc2ccccc2O1)c1nccs1 (configuration not stated) | -1.24% (inactive) | -2.94%
CC(=O)N[C@H]1C[C@@H](c2c(C)nc3sccn23)O[C@@H](C2CCCCC2)C1 | 19.4% (inactive) | 3.2%
CCC(=O)Nc1cccc(OCC(=O)N2CCCC2c2nonc2C)c1 (configuration not stated) | -16.1% (inactive) | -16.7%
COc1ccc(C=C2SC(=S)NC2=O)cc1OC | 1.47% (inactive) | 3.32%
COc1cc2c(cc1O)[C@@H](Cc1ccc(O)cc1)[N+](C)(C)CC2 | 5.5% (inactive) | -4.18%
Cc1ccc(Cl)cc1NC(=O)CN1C(=O)c2ccc([N+](=O)[O-])cc2C1=O | -3.83% (inactive) | -10.3%
CCCc1cc(=O)n2[nH]c(C)c(-c3cccc4ccccc34)c2n1 | -15.2% (inactive) | -20.4%
Cc1ccc(NC(=O)Cn2cnc3sc4c(c3c2=O)CCC4)c(F)c1 | -14.9% (inactive) | -15.4%
O=C(CNCCN1CCOCC1)N(Cc1ccccc1)Cc1cccs1 | -7.58% (inactive) | -12.6%
CCn1c(C2CCN(CCC3=C(C)CCCC3(C)C)CC2)nn(C)c1=O | 14.4% (inactive) | 4.06%
CC(Oc1ccccc1)C(=O)N[C@@H]1C(=O)N2[C@@H]1SC(C)(C)[C@@H]2C(=O)O (some centres not stated) | -1.06% (inactive) and 61.5% (active) | -1.47% and 49.3%
COc1ccc(C(=O)C=Cc2cc(Br)c(O)c(OC)c2)cc1F | 172% (active) | 160%
Cc1nc(N)sc1C(=O)N/N=C1\CCn2cccc21 | 4.89% (inactive) | 3.57%
COCCN(Cc1cc(NC(=O)c2cccc(F)c2)ccc1N(C)C)C(=O)NC(C)(C)C | -2.37% (inactive) | -0.561%
COc1ccc(C(=O)NCCn2ncc3c(=O)n(Cc4cccc(C)c4)cnc32)cc1 | -1.65% (inactive) | -7.02%
CCOc1ccc(C(=O)Nc2sc3c(c2-c2nc4ccccc4s2)CCN(C)C3)cc1 | 105% (active) | 107%
CCc1nc2c(OCC=C(C)C)cccn2c1N(C)C(=O)c1ccco1 | 6.84% (inactive) | -5.05%

From PubChem BioAssay AID1259423 (Fisher Drug Discovery Resource Center, 2018)
